Measured values from PubChem BioAssay (NCATS).
Unmarked numbers belong to inactive results. Records with an inconclusive call do not appear. A call without a number means that no potency is given here. Active and inactive are the calls of the source. Calls follow the shape of the dose curve; as a rule, active = well fitted curve in the direction sought with a large enough effect; inconclusive = small, poorly fitted or top-dose-only effect, or another doubt; inactive = no such curve, though single readings can be large; an effect the other way counts as inactive or inconclusive.

Tests used:
[1] = molecular target: Glutathione peroxidase 1 (Homo sapiens) (UniProt P07203); assay: Primary qHTS Assay for Inhibitors of Recombinant Selenoprotein Glutathione Peroxidase 1 (GPX1) (AID 1845191); also: nearly all actives have a fitted effect of over 65% in size
Glutathione peroxidase 1 (Homo sapiens), sequence (P07203 whole entry, looked up): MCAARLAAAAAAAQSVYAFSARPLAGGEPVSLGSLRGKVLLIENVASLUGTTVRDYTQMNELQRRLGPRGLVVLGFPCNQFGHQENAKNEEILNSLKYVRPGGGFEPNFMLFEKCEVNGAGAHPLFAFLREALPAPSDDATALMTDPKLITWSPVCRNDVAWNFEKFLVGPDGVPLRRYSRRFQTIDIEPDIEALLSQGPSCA
Outline: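 10 nM GPX1 + cpd, 30 min RT; start w/ 1 mM GSH, 0.5 mM cumene hydroperoxide, 0.5 mM NADPH, 100 nM GR, 0.01% BSA; buffer 50 mM Tris-HCl pH 7.5, 2 mM EDTA, 150 mM NaCl; Fl 340/450, 0 & 15 min.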

[2] = molecular target: Phospholipid hydroperoxide glutathione peroxidase GPX4 (Homo sapiens) (UniProt P36969); assay: Primary qHTS Assay for Inhibitors of Recombinant Selenoprotein Glutathione Peroxidase 4 (GPX4) (AID 1845192); also: nearly all actives have a fitted effect of over 65% in size
Phospholipid hydroperoxide glutathione peroxidase GPX4 (Homo sapiens), sequence (P36969 whole entry, looked up): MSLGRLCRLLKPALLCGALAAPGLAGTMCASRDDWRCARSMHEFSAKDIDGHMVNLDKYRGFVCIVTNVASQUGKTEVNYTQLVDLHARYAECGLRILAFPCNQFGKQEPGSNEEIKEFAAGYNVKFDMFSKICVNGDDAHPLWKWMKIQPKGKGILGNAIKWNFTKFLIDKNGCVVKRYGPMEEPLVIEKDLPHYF
Outline: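 NADPH consumption, followed by fluorescence at 340/450 nm between 0 and 15 min, reports GPX4 activity via coupled glutathione reductase (100 nM). Enzyme 200 nM was pre-exposed to compound 30 min; 0.5 mM cumene hydroperoxide and 1 mM GSH served as substrates.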

[3] = molecular target: Luciferin 4-monooxygenase (Photinus pyralis) (UniProt P08659); assay: Primary firefly luciferase (FLuc) qHTS assay for identification of artifact compounds. (AID 1845220); also: nearly all actives have a fitted effect of over 60% in size
Outline: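 FLuc 10 nM; luciferin 10 uM; ATP 10 uM; Tris-acetate pH 7.6, Mg-acetate 10 mM; 15 min RT preincubation; 5 min reaction; luminescence.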

[4] = Primary fluorescence-based thiol-reactive (MSTI) qHTS assay for identification of artifact compounds. (AID 1845221); also: nearly all actives have a fitted effect of over 65% in size
Outline: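 Reactivity toward the thiol probe MSTI (4 uM) is scored by fluorescence at Ex/Em 525/598 nm after 1 h at room temperature. Acetyl-MSTI and MSTI define the activity scale.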

[5] = system: Nanoluciferase (engineered Oplophorus gracilirostris luciferase); assay: Primary Nanoluciferase (NLuc) qHTS assay for identification of artifact compounds. (AID 1845222)
Outline: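 NLuc from S16 cell medium (1:55) plus test compounds, 15 min, room temperature. Luminescence after Nano-Glo (1:100) addition, 5 min.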

[6] = Primary redox qHTS assay for identification of artifact compounds. (AID 1845223)
Outline: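 Amplex Red (25 uM) and HRP (250 mU/mL) in HBSS, with compounds for 15 min, then 250 uM DTT for 30 min, room temperature, dark. Fluorescence 525/598 nm read; normalized to DMSO and 10 uM DA3003; Hill fit.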
Potency is read from the fitted curve at half-maximal effect.

For CC1(C)C2CCC(CO[C@@H]3O[C@H](CO[C@@H]4OC[C@](O)(CO)[C@H]4O)[C@@H](O)[C@H](O)[C@H]3O)C1C2 (stereo partly drawn), the Potency [1] was “inactive”, the Potency [2] was “inactive” and the Potency [3] was “inactive”. The Potency [4] was “inactive”, the Potency [5] was “inactive” and the Potency [6] was “inactive”.

In the case of O=C(NCCN1CCC(n2c(=O)[nH]c3ccccc32)CC1)c1ccc2ccccc2c1, the Potency [1] is reported as “inactive”, the Potency [2] is reported as “inactive” and the Potency [3] is reported as “inactive”. The Potency [4] was “inactive”, the Potency [5] was “inactive” and the Potency [6] was “inactive”.

For CCC(C)CNCC(=O)N1CCC2SC=CC2C1COc1cccc(C)c1 (stereo not drawn), the Potency [1] was “inactive”, the Potency [2] was “inactive” and the Potency [3] was “inactive”. The Potency [4] was “inactive”, the Potency [5] was “inactive” and the Potency [6] was “inactive”.

With C[C@@]12C(=O)N(c3ccc(C(=O)Nc4cccc5cccnc45)cc3)C(=O)[C@@H]1[C@@H]1C=C[C@H]2C1 the Potency [1] was “inactive”, the Potency [2] was “inactive” and the Potency [3] was “inactive”. For the same compound, the Potency [4] was “inactive”, the Potency [5] was “inactive” and the Potency [6] was “inactive”.

For C=C1C(=O)O[C@@H]2/C=C(\C)CC/C=C(\C)CC[C@@H]12, the Potency [1] was “inactive”, the Potency [2] was “inactive” and the Potency [3] was “inactive”. The Potency [4] was “inactive”, the Potency [5] was “inactive” and the Potency [6] was “inactive”.

In the case of C/C=C(\C)C(=O)O[C@H]1C=C(CO)C(=O)[C@H](OC(C)=O)[C@H]1C(C)C, the Potency [1] is reported as “inactive”, the Potency [2] is reported as “inactive” and the Potency [3] is reported as “inactive”. For the same compound, the Potency [4] was “inactive”, the Potency [5] was “inactive” and the Potency [6] was “inactive”.

For C=C(COC(=O)C(O)C(O)CN)C12OC1C1(C)C(=CC2=O)C(O)C(O)CC1C (stereo not drawn), the Potency [1] was “inactive”, the Potency [2] was “inactive” and the Potency [3] was “inactive”. The Potency [4] was “inactive”, the Potency [5] was “inactive” and the Potency [6] was “inactive”.

For C/C(=C\CO[C@@H]1O[C@H](CO[C@H]2OC[C@](O)(CO)[C@H]2O)[C@@H](O)[C@H](O)[C@H]1O)C(C)(C)O, the Potency [1] was “inactive”, the Potency [2] was “inactive” and the Potency [3] was “inactive”. For the same compound, the Potency [4] was “inactive”, the Potency [5] was “inactive” and the Potency [6] was “inactive”.

With Cc1nc(Nc2ccc(F)cc2)nc(N2CCc3ccccc3C2C)c1C (stereo not drawn) the Potency [1] was “inactive”, the Potency [2] was “inactive” and the Potency [3] was “inactive”. The Potency [4] was “inactive”, the Potency [5] was “inactive” and the Potency [6] was “inactive”.

With CNc1cc2[nH]c(=O)n(-c3ccc(NC(=O)NS(=O)(=O)c4ccc(Cl)s4)cc3)c(=O)c2cc1F the Potency [1] was “inactive”, the Potency [2] was “inactive” and the Potency [3] was “inactive”. For the same compound, the Potency [4] was “inactive”, the Potency [5] was “inactive” and the Potency [6] was “inactive”.

With CNC(C)C(=O)NC(C(=O)N1CCCC1C(=O)Nc1snnc1-c1ccccc1)C1CCCCC1 (stereo not drawn) the Potency [1] was “inactive”, the Potency [2] was “inactive” and the Potency [3] was “inactive”. The Potency [4] was “inactive”, the Potency [5] was “inactive” and the Potency [6] was “inactive”.

With COc1ccc([C@H]2OC[C@H]3O[C@@H](O[C@H]4[C@@H]2NC[C@@H]4O)[C@H](O)[C@H]3O)cc1 the Potency [1] was “inactive”, the Potency [2] was “inactive” and the Potency [3] was “inactive”. The Potency [4] was “inactive”, the Potency [5] was “inactive” and the Potency [6] was “inactive”.

With COC(=O)c1cc2c(C(F)(F)F)cc(-c3ccccc3)cc2n1O the Potency [1] was “inactive”, the Potency [2] was “inactive” and the Potency [3] was “inactive”. For the same compound, the Potency [4] was 2.67 µM (active), the Potency [5] was “inactive” and the Potency [6] was “inactive”.

With O=C(NCCCN1CCC2(CC1)OCc1ccccc12)[C@H]1CCCN1Cc1ccccc1 the Potency [1] was “inactive”, the Potency [2] was “inactive” and the Potency [3] was “inactive”. The Potency [4] was “inactive”, the Potency [5] was “inactive” and the Potency [6] was “inactive”.

In the case of C/C1=C\[C@@H](C)C[C@@H](C)[C@@H](Cc2cnco2)OC(=O)/C(C)=C/[C@@H](C)C[C@@H](C)[C@@H](Cc2cnco2)OC1=O, the Potency [1] is reported as “inactive”, the Potency [2] is reported as “inactive” and the Potency [3] is reported as “inactive”. For the same compound, the Potency [4] was “inactive”, the Potency [5] was “inactive” and the Potency [6] was “inactive”.

With N#Cc1cc(C2=Nc3ccc(Br)cc3NC(=O)C2)ccn1 the Potency [1] was “inactive”, the Potency [2] was “inactive” and the Potency [3] was “inactive”. The Potency [4] was “inactive”, the Potency [5] was “inactive” and the Potency [6] was “inactive”.

For Cn1nc(-c2ccc(C(F)(F)F)cc2)nc2c(=O)n(C)c(=O)nc1-2, the Potency [1] was 25.5 µM (active), the Potency [2] was 22.7 µM (active) and the Potency [3] was 6.01 µM (active). For the same compound, the Potency [4] was 2.67 µM (active), the Potency [5] was 3.01 µM (active) and the Potency [6] was 0.15 µM (active).

In the case of Cc1cc(C)c(-n2cc(C)c3c(Cl)nc(C)nc32)c(C)c1, the Potency [1] is reported as “inactive”, the Potency [2] is reported as “inactive” and the Potency [3] is reported as “inactive”. For the same compound, the Potency [4] was “inactive”, the Potency [5] was “inactive” and the Potency [6] was “inactive”.

In the case of CC1=CC2/C=C(\C)CCC(O)C/C=C/C(=O)OC23C(=O)NC(CC(C)C)C3C1C (stereo not drawn), the Potency [1] is reported as “inactive”, the Potency [2] is reported as “inactive” and the Potency [3] is reported as “inactive”. For the same compound, the Potency [4] was “inactive”, the Potency [5] was “inactive” and the Potency [6] was “inactive”.

For CCCCNc1ncc(-c2ccc(CN3CCOCC3)cn2)c(NC2CCC(O)CC2)n1 (stereo not drawn), the Potency [1] was “inactive”, the Potency [2] was “inactive” and the Potency [3] was “inactive”. The Potency [4] was “inactive”, the Potency [5] was “inactive” and the Potency [6] was “inactive”.

With CNC(=O)[C@@H](c1ccccc1)N1CCc2cc(OC)c(OC)cc2[C@@H]1CCc1ccc(C(F)(F)F)cc1 the Potency [1] was “inactive”, the Potency [2] was “inactive” and the Potency [3] was “inactive”. The Potency [4] was “inactive”, the Potency [5] was “inactive” and the Potency [6] was “inactive”.

In the case of O=C(OC1CN2CCC1CC2)N1CCc2ccccc2C1c1ccccc1 (stereo not drawn), the Potency [1] is reported as “inactive”, the Potency [2] is reported as “inactive” and the Potency [3] is reported as “inactive”. The Potency [4] was “inactive”, the Potency [5] was “inactive” and the Potency [6] was “inactive”.

In the case of CCC(C)C(=O)O[C@H]1[C@@H](OC(=O)c2ccoc2)C[C@](C)(O)[C@]23OC(C)(C)[C@H](C[C@H](OC(=O)c4ccoc4)[C@]12COC(C)=O)[C@H]3OC(C)=O (stereo partly drawn), the Potency [1] is reported as “inactive”, the Potency [2] is reported as “inactive” and the Potency [3] is reported as “inactive”. The Potency [4] was “inactive”, the Potency [5] was “inactive” and the Potency [6] was “inactive”.
